Screening data from PubChem.
Mac1 fbg inh: inhibitors of human CD11b/CD18 binding to fibrinogen; P05107+P11215; K562 CD11b/CD18 adhesion to fibrinogen, ATPlite luminescence; Mn2+ added to activate the integrin; inhibition, % at 10 µM; 93,000 compounds, 0.54% hits; AID 1497;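 active = primary inhibition of 50% or more at 10 µM, then 40% or more on retest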
CYP2C19 inh: inhibitors of human CYP2C19 | inhibition, % at 5 µM | 96,000 compounds, 21% hits | CYP2C19 Supersomes, luciferin-H EGE luminescence, 30 min | AID 778 | P33261;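 active = CYP2C19 inhibition above a set limit at 5 µM in the primary screen, cut at about 50% in these data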;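 also: plate controls were negative control wells for no effect and 2.5 mM tranylcypromine positive control for full effect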
Target sequence (P33261 whole entry, looked up): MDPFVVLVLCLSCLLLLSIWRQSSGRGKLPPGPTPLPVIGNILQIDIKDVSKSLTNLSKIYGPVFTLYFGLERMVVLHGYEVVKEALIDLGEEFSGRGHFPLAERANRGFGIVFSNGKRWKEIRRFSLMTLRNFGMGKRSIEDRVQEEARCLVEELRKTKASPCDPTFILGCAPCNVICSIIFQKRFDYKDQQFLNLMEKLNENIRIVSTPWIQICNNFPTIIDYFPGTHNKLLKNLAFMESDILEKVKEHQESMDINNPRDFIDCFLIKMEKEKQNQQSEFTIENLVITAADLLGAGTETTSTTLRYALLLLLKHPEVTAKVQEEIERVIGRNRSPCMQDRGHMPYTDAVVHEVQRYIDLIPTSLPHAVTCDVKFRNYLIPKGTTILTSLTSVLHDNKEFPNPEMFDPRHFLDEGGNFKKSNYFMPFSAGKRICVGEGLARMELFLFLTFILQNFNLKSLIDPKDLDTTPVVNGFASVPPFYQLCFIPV
CYP2C19 activ: activators of human cytochrome P450 2C19 | 96,000 tested, under 10 active | P33261 | recombinant CYP2C19, luciferin-H EGE luminescence; active compounds read high; 0 = fully inhibited enzyme, 1 = untreated enzyme | activation factor at 5 µM;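 active = activation factor of at least 2 at 5 µM in the primary screen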;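 also: 0 = wells with 2.5 mM tranylcypromine and 1 = vehicle-only wells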
CYP2C9 inh: blocks human cytochrome P450 2C9; P11712; CYP2C9 Supersomes, luciferin-H conversion, luminescence; inhibition, % at 5 µM; 96,000 compounds, 20% hits; AID 777;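 active = blocking of liver enzyme CYP2C9 beyond about 50% at 5 µM, limit read from the data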
CYP2C9 activ: increases human cytochrome P450 2C9 activity; AID 1024; 96,000 compounds, 1.4% hits; recombinant CYP2C9, luciferin-H conversion, luminescence; active compounds read high; factor 1 = untreated enzyme, 0 = blocked; activation factor at 5 µM; P11712;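 active = activation factor of 2 or more for CYP2C9 at a 5 µM dose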;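 also: 0 = sulfaphenazole-blocked wells and 1 = vehicle-only wells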
CD11b adhes enh: CD11b/CD18-fibrinogen binding enhancement; P05107+P11215; K562 CD11b/CD18 adhesion to fibrinogen, ATPlite luminescence; activation, % at 10 µM; 93,000 compounds, 0.07% hits; AID 1499;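 active = 10 µM primary screen giving 50% or more activity, confirmed by 40% or more on retest at that dose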
Active calls of the source: *; . = no result shown. Shown are actives, neighbours in structure and some others; about 28% of the full set was active somewhere.

SMILES	Mac1 fbg inh	CYP2C19 inh	CYP2C19 activ	CYP2C9 inh	CYP2C9 activ	CD11b adhes enh
CCn1c(CSCc2ccc(F)cc2)nnc1SCC(=O)NCc1ccccc1	10	41	0.6	42	0.6	-3
COc1cccc(-c2cc3nc(-c4ccccc4)cc(N4CCC5(CC4)OCCO5)n3n2)c1	.	34	0.7	55*	0.4	.
COc1ccc(C(=O)O/N=C/c2c(C(F)(F)F)nn(C)c2SCc2ccccc2Cl)cc1	15	17	0.8	30	0.7	-4
Cc1c(C)n(CC(O)CN2CCCCCC2)c2ccccc12 (stereo not drawn)	-12	72*	0.3	4	1	-3
O=C(CCCOc1ccc(Cl)cc1)N1CCCCCC1	11	95*	0	59*	0.4	0
C=CCn1c(CNC(=O)c2cccs2)nnc1SCC(=O)c1ccc(Br)cc1	.	46	0.5	61*	0.4	.
CCCN(CCC)C1CC(=O)N(Cc2ccccc2)C1=O (stereo not drawn)	-3	85*	0.2	12	0.9	-1
Cc1ccc(Cl)c(OCC(=O)Nc2sc(C)c(C)c2C#N)c1	2	.	.	.	.	4
CCc1ccc(C(=O)CSc2ncn[nH]2)cc1	-2	75*	0.3	31	0.7	1
COc1ccc(-c2cc(-c3c(O)c(OC)c4occc4c3OC)[nH]n2)cc1	13	70*	0.3	90*	0.1	-3
CCCC(=O)c1c[nH]c(C(=O)NCCc2ccccn2)c1	-12	-3	1	1	1	-1
O=C(Nc1nccs1)Oc1ccccc1	-4	9	0.9	25	0.8	-1
c1ccc(COCCN2CCN(CCOCc3ccccc3)CC2)cc1	-11	57*	0.4	0	1	-4
Cc1ccc(N2CCN(c3ccc(C)cc3)C2c2ccncc2)cc1	-7	88*	0.1	71*	0.3	0
O=S(=O)(Nc1cccnc1)c1cccs1	-22	-2	1	8	0.9	-1
CC(C)N(C(=O)COc1ccc(Br)cc1Cl)C(C)C	-5	94*	0.1	60*	0.4	-3
CCCn1c(SCC(=O)Nc2ccc(OC)cc2)nnc1-c1ccncc1	6	24	0.8	32	0.7	-5
CC(=O)CCc1oc2ccc(NC(C)=O)cc2c1-c1ccc(C)o1	27	46	0.5	21	0.8	-3
COc1ccc(N2C(=O)C3CCCN3C2=O)cc1 (stereo not drawn)	-16	-11	1.1	-25	1.2	-3
CCOC(=O)CN(C(=O)CSc1nnc2c(n1)[nH]c1ccc(F)cc12)c1ccccc1	.	100*	0	75*	0.3	.
O=C(c1ccco1)c1cn[nH]c1-c1ccc(Cl)cc1O	-18	92*	0.1	51*	0.5	-2
COCc1c(Br)c(C)nc(OCC(=O)N/N=C/c2cc(C)n(-c3ccc([N+](=O)[O-])cc3)c2C)c1C#N	-16	.	.	.	.	35
Cc1cc(Cl)ccc1NC(=O)NC1CCN(S(=O)(=O)c2ccc(F)cc2)CC1	4	6	0.9	-1	1	0
COc1ccc(NC(=O)CCNC(C)=O)cc1NS(=O)(=O)c1ccc(F)cc1	4	52*	0.5	29	0.7	4
Nc1nc(Nc2ccccc2)nc2ccccc12	34	41	0.6	14	0.9	0
SMILES	Mac1 fbg inh	CYP2C19 inh	CYP2C19 activ	CYP2C9 inh	CYP2C9 activ	CD11b adhes enh
O=C(CSc1nnc(NC2CCCCC2)s1)Nc1ccc(N2CCOCC2)cc1	.	-2	1	18	0.8	.
CC(C)(C)NC(=O)Cn1c(SCC(=O)NC2CCCCC2)nc2ccccc21	0	-3	1	-12	1.1	-1
CC1(C)CC(O)C(C)(C)N1O (stereo not drawn)	.	24	0.8	-10	1.1	.
CCC(C)Nc1nc(OC)nc(N(C)C#N)n1 (stereo not drawn)	10	6	0.9	-10	1.1	-6
COc1ccc(-c2cc(-c3cccs3)c(C#N)c(SCC(=O)NCc3ccccc3)n2)cc1	.	-1	1	53*	0.5	.
O=C(CC1OC(=O)c2ccccc21)c1ccco1 (stereo not drawn)	0	-10	1.1	-11	1.1	0
COc1ccccc1N1CCN(C(c2cc3cc(C)ccc3[nH]c2=O)c2nnnn2C2CCCC2)CC1 (stereo not drawn)	-6	24	0.8	-18	1.2	-4
CCOC(=O)C1CCN(Cc2ccc(Cl)c(Cl)c2)CC1	-4	36	0.6	51*	0.5	0
Cc1ccccc1N1CCN(C(=O)c2ccccc2NC(=O)C2CC=CCC2C(=O)O)CC1 (stereo not drawn)	-18	16	0.8	37	0.6	-1
CCn1cc(C2=NOC(C(=O)Nc3ccc4c(c3)OCO4)C2)c(C)n1 (stereo not drawn)	17	-4	1	45	0.6	0
O=C(NCc1ccco1)C1CCN(C(=O)c2cc3sccc3n2Cc2ccc(F)cc2)CC1	0	86*	0.1	98*	0	8
CCOC(=O)c1c(C)c(C(=O)N(C)C2CCCCC2)c(C)n1C	-8	54*	0.5	48	0.5	-1
CCCSc1nc(N2CCCC2)c2c(c1C#N)CC(C)(C)OC2	6	57*	0.4	94*	0.1	1
COc1ccc(NC(=O)/C(Cl)=C(/Cl)S(=O)(=O)Cc2ccccc2)cn1	7	46	0.5	50	0.5	-1
CC(C)Cc1nnc(NC(=O)CCC(=O)N2CCN(c3ccccn3)CC2)s1	-2	2	1	11	0.9	-2
N#CCCN1CCN(C(=S)c2ccc(-c3ccc(Cl)cc3)o2)CC1	0	62*	0.4	24	0.8	0
COCCn1nnnc1CN(CCc1ccccc1)Cc1cc2ccc(C)cc2[nH]c1=O	2	46	0.5	31	0.7	0
CSCCC(NC(=O)c1ccccc1)C(=O)N/N=C(\C)c1ccccc1 (stereo not drawn)	-2	.	.	.	.	-2
CCN(CC)C(=O)C(=O)c1cccn1-c1cccc(Cl)c1C#N	-1	81*	0.2	43	0.6	-1
Cc1cc(C)cc(Nc2cc(C)nc3nc(C)nn23)c1	0	-9	1.1	10	0.9	-2
CCN(Cc1ccccc1)S(=O)(=O)c1ccc(C(=O)Nc2nnc(-c3ccccc3OC)o2)cc1	-26	0	1	70*	0.3	13
COc1ccc(CCC(=O)NCc2ccco2)cc1	-22	10	0.9	2	1	15
Cc1cc(C)n(S(=O)(=O)c2ccc(C)c(C)c2C)n1	-3	32	0.7	-275	3.7*	1
Cn1cccc1C(=O)OCC(=O)c1cc2ccccc2o1	6	46	0.5	-7	1.1	4
COc1ccc(CCN(C(=O)C(F)(F)F)C(C(=O)NC2CCCCC2)c2ccc(C)s2)cc1OC (stereo not drawn)	3	0	1	36	0.6	0
COc1cc2c(cc1OC)CN(CC(=O)Nc1ccc3c(c1)OC(F)(F)O3)CC2	-3	30	0.7	40	0.6	-2
